In the library only some 10% were active in any assay of this set; here they are far more common.
CtBP-E1A inh – CtBP/E1A binding inhibition; AlphaScreen GST-E1A/His-CtBP binding, 1536-well; active compounds read low; activity change, % (no concentration beside the values); 0.49% of 340,000 active; in the data active = activity change below about -65%; inconclusive = mostly about -30% to -63%
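GST-E1A and His-tagged CtBP (125 nM each as 5X stock) were preincubated with pin-transferred compound for 2 h at 37 °C in the dark, then glutathione donor and nickel acceptor beads were added for 1 h before AlphaScreen reading.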
G9a inh – G9a (human) methyltransferase inhibition | Q96KQ7 | G9a H3K9 monomethylation, AlphaScreen, 2 h | Potency, µM (series often up to 102 µM), usual class: inhibitors | 8.8% of 350,000 active | AID 504332; note: nearly all actives have a fitted effect of over 75% in size
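Signal arises when biotinylated H3K9 peptide, once monomethylated, bridges streptavidin donor and antibody-captured acceptor beads. Enzyme at 20 nM was preincubated 15 min with test compounds; peptide 500 nM and SAM 20 uM then reacted for 2 h.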
BAZ2B block – inhibitors of human BAZ2B bromodomain; 4.4% of 360,000 active; Q9UIF8; Potency, µM (doses to about 114 µM), most hits filed as inhibitors; AlphaScreen BAZ2B-H3K14Ac peptide displacement; note: nearly all actives have a fitted effect of over 60% in size
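Inhibition is scored as reduced AlphaScreen emission. The BAZ2B/b-H3(5-23)K14Ac complex (50 nM each) in PBS pH 7.4, 0.01% Tween-20 meets compound (up to 110 uM) for 30 min at RT before bead addition.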
JMJD2A Tudor – blocks the human JMJD2A Tudor domain; Potency, µM (series often up to 114 µM), usual class: inhibitors; AlphaScreen JMJD2A-Tudor / H3K4me3 peptide binding; 4.4% of 390,000 active; AID 504339; note: nearly all actives have a fitted effect of over 50% in size
Target sequence (O75164 whole entry, looked up, the tested form may be a part): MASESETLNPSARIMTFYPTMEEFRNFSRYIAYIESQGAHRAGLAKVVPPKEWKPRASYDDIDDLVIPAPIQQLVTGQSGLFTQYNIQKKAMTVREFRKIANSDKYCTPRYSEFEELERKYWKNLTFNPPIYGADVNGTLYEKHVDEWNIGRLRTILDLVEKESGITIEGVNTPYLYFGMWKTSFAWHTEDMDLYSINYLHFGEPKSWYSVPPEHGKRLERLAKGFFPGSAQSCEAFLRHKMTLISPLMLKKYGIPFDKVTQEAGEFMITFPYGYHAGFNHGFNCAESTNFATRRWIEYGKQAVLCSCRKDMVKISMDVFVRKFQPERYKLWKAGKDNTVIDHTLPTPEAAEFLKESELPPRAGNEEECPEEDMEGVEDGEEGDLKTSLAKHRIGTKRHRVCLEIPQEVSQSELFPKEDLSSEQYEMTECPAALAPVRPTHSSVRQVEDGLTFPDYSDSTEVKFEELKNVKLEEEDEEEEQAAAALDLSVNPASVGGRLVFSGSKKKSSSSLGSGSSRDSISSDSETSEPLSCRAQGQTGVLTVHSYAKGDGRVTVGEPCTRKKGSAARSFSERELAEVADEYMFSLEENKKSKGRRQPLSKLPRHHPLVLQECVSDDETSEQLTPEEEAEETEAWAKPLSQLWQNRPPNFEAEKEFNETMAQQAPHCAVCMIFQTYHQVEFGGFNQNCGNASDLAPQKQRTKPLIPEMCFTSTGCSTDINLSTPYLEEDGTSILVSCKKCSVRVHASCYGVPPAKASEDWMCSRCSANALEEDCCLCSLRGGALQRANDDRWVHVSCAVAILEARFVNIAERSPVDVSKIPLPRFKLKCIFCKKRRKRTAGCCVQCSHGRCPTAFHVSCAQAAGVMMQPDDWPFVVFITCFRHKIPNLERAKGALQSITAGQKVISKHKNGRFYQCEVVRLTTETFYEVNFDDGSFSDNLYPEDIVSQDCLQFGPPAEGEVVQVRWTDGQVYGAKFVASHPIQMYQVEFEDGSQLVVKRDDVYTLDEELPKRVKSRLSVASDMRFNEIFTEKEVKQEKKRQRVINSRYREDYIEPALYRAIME
HP1b chromo inh – inhibitors of HP1-beta chromodomain binding to methylated histone tails; P83916; AlphaScreen HP1-beta / biotin-H3K9me3 peptide binding; Potency, µM (doses to about 114 µM), hits mostly inhibitors; 0.56% of 390,000 active; AID 540317; note: nearly all actives have a fitted effect of over 70% in size
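AlphaScreen: HP1-beta (50 nM) preformed 30 min with biotin-H3(1-18)K9me3 peptide (50 nM) in PBS pH 7.4, 0.01% Tween-20. Compound added for 30 min at RT, then streptavidin donor/nickel chelate acceptor beads (10 ug/mL) for 30 min.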
Six1-Eya2 blk – Six1/Eya2 interaction inhibition; Q15475+O00167; AlphaScreen GST-Six1/His-Eya2 binding, biochemical; active compounds read low; activity change, % (no concentration beside the values); 0.56% of 360,000 active; in the data active = activity change below about -65%; inconclusive = mostly about -30% to -63%
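AlphaScreen with GST-Six1 and His-Eya2 (5X mix: 250 nM and 500 nM), glutathione donor and nickel acceptor beads; buffer 50 mM Tris pH 8.0, 300 mM NaCl, 1 mM TCEP; 1 h at 37 C in the dark.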
Numbers stand for hits; - = inactive; ? = inconclusive; . = not tested or not shown. Unless noted, calls come from the whole dose curve; as a rule, active = well fitted inhibition curve with a large enough effect; inconclusive = small, poorly fitted or top-dose-only effect; inactive = no such curve, though single readings can be large or run the other way.

SMILES	CtBP-E1A inh	G9a inh	BAZ2B block	JMJD2A Tudor	HP1b chromo inh	Six1-Eya2 blk
Cc1c(NC(=O)/C(C#N)=C/c2ccc(-c3ccc(Cl)cc3)o2)c(=O)n(-c2ccccc2)n1C	-	20µM	50µM	?	-	?
CCN(CC)S(=O)(=O)c1ccc2c(c1)nc(SCC(=O)N1CCOCC1)n2-c1ccccc1OC	-	32µM	?	-	-	-
COC(=O)c1cc2sccc2n1Cc1c(C)cc(C)cc1C	.	-	-	-	-	.
CC(C)c1onc(C(=O)N(C)Cc2ccccc2)c1[N+](=O)[O-]	-	-	?	-	-	-
CCCc1nnc(NC(=O)CCC(=O)N2CCN(c3ccccc3)CC2)s1	-	-	?	-	-	-
Oc1c(CN2CCOCC2)cc(CN2CCOCC2)cc1CN1CCOCC1	-	.	.	-	-	-
CCOc1ccc(NS(=O)(=O)c2ccc3[nH]cc(C(=O)N4CCCCCC4)c(=O)c3c2)cc1	.	-	.	-	-	.
Cc1ccc2[nH]c3c(=O)n(Cc4ccncc4)cnc3c2c1	-	-	50µM	-	-	-
Oc1c(Br)cc(/C=N/Nc2ccc(Cl)nn2)cc1Br	-	40µM	50µM	?	?	-
O=C1C=CC(=O)N1Cc1ccccc1	-	1.8µM	?	25µM	?	-
c1ccn2c(c1)nc1c2nc2ccccn21	-	-	-	-	-	-
